Results from PubChem BioAssay (NCATS).
Calls of active or inactive are those of the source. Calls follow the shape of the full dose curve.

Target: Tumor susceptibility gene 101 protein (Homo sapiens) (UniProt Q99816)
Test: qHTS Validation Assay for Iinhibitors of HIV-1 Budding by Blocking the Interaction of PTAP/TSG101 (AID 485342); also: 0% is about no effect
Conditions: TSG101-PTAP binding, fluorescence polarization, 4-point titration; series mostly up to 115 µM; fluorescence change: at the top concentration
Description: NIH Molecular Libraries Probe Production Network [MLPCN]
NIH Chemical Genomics Center [NCGC]
PI Name: Dr. Eric Freed, NCI
Stages of the HIV-1 replication cycle, specifically virus assembly and release, provide underexploited targets for the development of novel antiviral inhibitors. The late stages of HIV-1 replication are mediated by the Gag precursor protein, Pr55Gag. Expression of Pr55Gag is both necessary and sufficient for the production of virus-like particles from Gag-expressing cells. The Gag protein hijacks key host proteins involved in endocytic machinery of the host cell to promote endosomal processing and viral budding. The budding process requires a direct interaction between a […] (PTAP) motif in the p6 domain of Gag and the cellular endosomal sorting protein known as Tsg101. In this way, the Gag PTAP motif promotes the host cells to recruit viral particles to the plasma membrane where the new viral particles are released, effectively turning the host cells into viral factories. A fluorescence anisotropy assay has been developed to quantitatively measure the PTAP-Tsg101 interaction which can be used to screen for inhibitors of this interaction.
NCGC Assay Protocol Summary:
Two uL of the Tsg101 binding domain in buffer (10 mM HEPES pH 7.5; 0.15 M NaCl, 0.01% Tween 20; 3 mM EDTA;0.1 mM TCEP) was dispensed into Greiner black MB 1536-well plates (final concentration 10 uM). Then, 23 nL of compounds or DMSO were delivered to each well using a pin tool. Finally, 2 uL of a FITC-labeled peptide containing the PTAP motif (1) in the same buffer was dispensed (50 nM final concentration) and the binding was allowed to proceed for 20 min. at r.t. Fluorescent polarization was determined using FITC excitation and polarized emission filters on a Perkin Elmer Viewlux.
Keywords: Tsg101, PTAP, Gag, HIV, fluorescent polarization, MLSMR, MLPCN, NIH Roadmap, qHTS, NCGC

Tumor susceptibility gene 101 protein (Homo sapiens), sequence (Q99816 whole entry, looked up): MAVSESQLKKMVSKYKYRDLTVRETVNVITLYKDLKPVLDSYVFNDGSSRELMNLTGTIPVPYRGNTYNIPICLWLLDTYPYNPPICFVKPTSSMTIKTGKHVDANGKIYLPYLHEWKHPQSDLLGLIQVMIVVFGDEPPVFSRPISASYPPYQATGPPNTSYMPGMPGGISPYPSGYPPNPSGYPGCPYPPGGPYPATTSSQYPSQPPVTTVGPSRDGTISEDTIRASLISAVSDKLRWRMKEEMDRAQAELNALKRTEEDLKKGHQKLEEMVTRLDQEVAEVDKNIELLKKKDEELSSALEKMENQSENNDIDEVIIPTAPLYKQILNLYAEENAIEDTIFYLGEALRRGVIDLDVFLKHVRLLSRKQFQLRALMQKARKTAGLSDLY

SMILES	fluorescence change
Cc1ccc(S(=O)(=O)N[C@@H](Cc2ccccc2)C(=O)CCl)cc1	2.06% (inactive)
CCN1CCCC1CNC(=O)c1cc(S(N)(=O)=O)ccc1OC (configuration not stated)	3.96% (inactive)
O=C(O)C1CCCN(CCC=C(c2ccccc2)c2ccccc2)C1 (configuration not stated)	-3.37% (inactive)
CCN(CC)CC#CCOC(=O)C(O)(c1ccccc1)C1CCCCC1 (configuration not stated)	-2.8% (inactive)
CC1CC2C3CCC4=CC(=O)C=C[C@]4(C)[C@@]3(F)[C@@H](O)C[C@]2(C)[C@@]1(O)C(=O)CO (some centres not stated)	8.23% (inactive)
OCc1ccc(-c2nn(Cc3ccccc3)c3ccccc23)o1	-2.22% (inactive)
CCCCS(=N)(=O)CCC(N)C(=O)O (configuration not stated)	3.31% (inactive)
NC(=O)c1ccc2[nH]ccc2c1	1.34% (inactive)
CC1=C(C(=O)O)N2C(=O)[C@@H](NC(=O)C(N)c3ccccc3)[C@H]2SC1 (some centres not stated)	2.55% (inactive)
CCN(CC)CCn1c(=O)c(Cc2ccc(OC)cc2)nc2ccccc21	-0.476% (inactive)
N[C@@H](Cc1ccc(O)c(O)c1)C(=O)O	-1.77% (inactive)
CC(C)NCC(O)c1ccc(NS(C)(=O)=O)cc1 (configuration not stated)	1.85% (inactive)
NC(=O)c1cccc(N)c1	5.99% (inactive)
CC(=O)[C@H]1CC[C@H]2[C@@H]3CCC4=CC(=O)CC[C@]4(C)[C@H]3CC[C@]12C	-0.723% (inactive)
COc1cc2nc(N3CCCN(C)CC3)nc(NC3CCN(Cc4ccccc4)CC3)c2cc1OC	-7.24% (inactive)
COc1cc2ncnc(Nc3cccc(Cl)c3)c2cc1OC	-3.22% (inactive)
Nc1nc(N)c2nc(CNc3ccc(C(=O)NC(CCC(=O)O)C(=O)O)cc3)cnc2n1 (configuration not stated)	6.1% (inactive)
